From PubChem BioAssay
NS1 inh – blocks influenza NS1 protein function; Potency, µM (doses to about 46.1 µM); AID 2326; 0.4% of 270,000 active; calls by dose curve; note: actives are rising curves; nearly all actives have a fitted effect of over 50% in size
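A cell-based growth assay was used: compounds that relieve NS1-induced slow growth of budding yeast raise OD600. Assay medium was yeast nitrogen base with ammonium sulphate and -URA supplement, pH 6.0, with 2% galactose.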
Pf growth 96h – P. falciparum growth inhibition at 96 hours; AID 504834; P. falciparum luciferase reporter growth, 96 h; Potency, µM (highest dose often 28.7 µM), hits mostly inhibitors; 6.9% of 320,000 active
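Two parasite generations (96 h, 37 C, 5% CO2) of compound exposure in infected erythrocytes (0.05% parasitemia, 2% hematocrit). Luciferase-reporter P. falciparum; decreased luminescence indicates inhibited growth, aimed at apicoplast-acting delayed death.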
SARS PLpro yeast-1 – blocks SARS-CoV papain-like protease in a yeast assay; 0.19% of 330,000 active; S. cerevisiae expressing SARS-CoV PLpro, growth rescue; Potency, µM (doses to about 32.9 µM), actives largely listed as activators; AID 485353; calls by dose curve; note: nearly all actives have a fitted effect of over 55% in size
Pf growth 48h – inhibits P. falciparum growth in the first generation, 48 h; P. falciparum luciferase growth in erythrocytes, 48 h; Potency, µM (titrated, usually from 28.7 µM), actives largely listed as inhibitors; 5.9% of 310,000 active; AID 504832
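Cell-based growth assay: transgenic P. falciparum expressing firefly luciferase, cultured in red cells within RPMI 1640 containing 0.5% w/v Albumax, 24 mM bicarbonate and gentamycin. A drop in luciferase activity indicates inhibition.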
SARS PLpro yeast-2 – Inhibits SARS-CoV PLP in yeast, hit validation; yeast expressing SARS-CoV PLpro, growth phenotype rescue; 19% of 1,000 active; shares compounds with SARS PLpro yeast-1; AID 652038; calls only; call rule not given here
Of the large screens only hits and unclear results are named; the others gave an inactive call (follow-up assays come after a bar, where shown). An excerpt weighted towards active compounds, which were near 10% of everything screened. Unless noted, calls come from the whole dose curve; as a rule, active = well fitted inhibition curve with a large enough effect; inconclusive = small, poorly fitted or top-dose-only effect, or another doubt; inactive = no such curve, though single readings can be large or run the other way.

O=C(CSc1oc(-c2ccc(F)cc2)nc1S(=O)(=O)c1ccc(F)cc1)NCC1CCCO1 (configuration not stated)	SARS PLpro yeast-1 inconclusive (no result: Pf growth 96h) | SARS PLpro yeast-2 inactive
CCOc1ccccc1NC(=O)N1CCC(C(=O)c2ccc(F)cc2)CC1	Pf growth 48h inconclusive
COc1ccc(NC(=O)N2CCC(n3nnc4cc(C)ccc43)CC2)cc1	Pf growth 96h inconclusive, SARS PLpro yeast-1 inconclusive, Pf growth 48h inconclusive | SARS PLpro yeast-2 inactive
O=C(c1ccc(Cl)cc1)c1ccccc1C(=O)N1CCOCC1	none
CCN(CC)C(=O)c1cccc(NC(=O)C2=COCCO2)c1	SARS PLpro yeast-1 2.24µM (no result: NS1 inh) | SARS PLpro yeast-2 inactive
O=C(CN1CC(c2ccccc2)CC1=O)N/N=C/c1cc(Br)ccc1O (configuration not stated)	SARS PLpro yeast-1 10µM | SARS PLpro yeast-2 active
O=C(Nc1ccccc1Cl)c1ccc(=O)[nH]n1	none
CCN(CC)S(=O)(=O)c1ccc(Cc2ncc(C(F)(F)F)cc2Cl)s1	Pf growth 96h inconclusive (no result: Pf growth 48h)
CCN1/C(=C2\OC(=S)N(C)C2=O)C=Cc2ccccc21	none (no result: NS1 inh)
O=C(N=C1SCC(=O)N1c1ccccc1)c1ccco1	SARS PLpro yeast-1 inconclusive (no result: Pf growth 48h) | SARS PLpro yeast-2 inactive
COc1ccc(S(=O)(=O)NCC(=O)NCc2cc(=O)n(C)c(=O)n2C)cc1C	Pf growth 96h inconclusive, Pf growth 48h inconclusive
CCOc1ccccc1NC(=S)Nc1ccccc1F	Pf growth 96h 13.1µM, SARS PLpro yeast-1 inconclusive | SARS PLpro yeast-2 inactive
CNC(=O)c1[nH]cnc1C(=O)N[C@@H](CCCCNC(=O)OC(C)(C)C)C(=O)OC(C)(C)C	Pf growth 96h inconclusive
COc1cc(C(=O)NC2CCN(Cc3nnnn3Cc3cccs3)CC2)cc(OC)c1OC	SARS PLpro yeast-1 4µM (no result: Pf growth 96h, Pf growth 48h) | SARS PLpro yeast-2 inactive
CCOC(=O)C1CCN(C(=O)COc2cccc(C)c2)CC1	SARS PLpro yeast-1 3.5µM | SARS PLpro yeast-2 inactive
Cc1ccc(NC(=O)CSc2ncccc2C(=O)Oc2cccc([N+](=O)[O-])c2)cc1Cl	Pf growth 96h inconclusive, SARS PLpro yeast-1 inconclusive | SARS PLpro yeast-2 inactive
COc1ccc(Cl)cc1NC(=O)CCS(=O)(=O)c1ccc(C)cc1	none
O=C(O)c1cccc(OCCO)c1	none (no result: Pf growth 96h, SARS PLpro yeast-1, Pf growth 48h)
Cc1[nH]c(N)nc(=S)c1CCC(=O)O	none (no result: Pf growth 96h, SARS PLpro yeast-1, Pf growth 48h)
O=C(CP(=O)(c1ccccc1)c1ccccc1)N/N=C/c1cc(Br)cc(Br)c1O	SARS PLpro yeast-1 2.5µM | SARS PLpro yeast-2 active
CCN(Cc1ccccc1)S(=O)(=O)c1ccc(C(=O)N2CCN(c3nc4ccccc4s3)CC2)cc1	SARS PLpro yeast-1 2.82µM | SARS PLpro yeast-2 inactive
Nc1c(Cl)ncnc1N/N=C/c1ccc2ccccc2n1	Pf growth 96h 3.7µM, Pf growth 48h inconclusive (no result: SARS PLpro yeast-1) | SARS PLpro yeast-2 inactive
COC(=O)C1=C(c2ccc(-c3ccccc3)c(F)c2)C[C@@H]2CC[C@H]1N2C(=O)NC1CC1	Pf growth 96h 2.9µM, SARS PLpro yeast-1 inconclusive, Pf growth 48h 4.7µM (no result: NS1 inh) | SARS PLpro yeast-2 inactive
Cc1c(C)n(CC(O)CNc2ccccc2)c2ccccc12 (configuration not stated)	Pf growth 96h inconclusive, Pf growth 48h inconclusive
COC(=O)c1c(NC(=O)Cc2ccccc2)sc2c1CCN(C(C)C)C2	none
CCCCn1c(N)c(N(CC)C(=O)c2cc(S(=O)(=O)N3CCCCCC3)ccc2OC)c(=O)[nH]c1=O	SARS PLpro yeast-1 inconclusive (no result: NS1 inh) | SARS PLpro yeast-2 inactive
NC(=O)c1ccc(NC(=O)COC(=O)/C=C/c2cn(-c3ccccc3)nc2-c2cccnc2)cc1	SARS PLpro yeast-1 inconclusive | SARS PLpro yeast-2 inactive
Cc1ccc2cccnc2c1N	SARS PLpro yeast-1 inconclusive (no result: NS1 inh) | SARS PLpro yeast-2 inactive
CN(C(=O)C1CCN(S(=O)(=O)c2cccc3nonc23)CC1)C1CCCCC1	Pf growth 96h inconclusive
CCC(C)n1c(O)c(/C=N/NC(=O)c2ccncc2)c(=O)[nH]c1=S (configuration not stated)	SARS PLpro yeast-1 11µM | SARS PLpro yeast-2 inactive
COc1ccc(-c2cn3cccnc3n2)cc1NC(=O)c1cc(OC)c(OC)c(OC)c1	Pf growth 96h inconclusive (no result: NS1 inh)
COc1cccc(C(NC(C)=O)c2ccc3cccnc3c2O)c1 (configuration not stated)	SARS PLpro yeast-1 3.2µM, Pf growth 48h inconclusive | SARS PLpro yeast-2 inactive
CN(C)Cc1cc(C(C)(C)c2cc(CN(C)C)c(O)c(CN(C)C)c2)cc(CN(C)C)c1O	SARS PLpro yeast-1 12.6µM, Pf growth 48h 4.15µM (no result: Pf growth 96h) | SARS PLpro yeast-2 inactive
COc1ccc2c(c1)N(CC[C@H]1CCCCN1C)c1ccccc1S2	none (no result: Pf growth 96h, SARS PLpro yeast-1, Pf growth 48h)
